Experimental data reported in PubChem BioAssay (NCATS).
Records with an inconclusive call do not appear. Calls of active or inactive are those of the source. Calls follow the shape of the dose curve; as a rule, active = well fitted curve in the direction sought with a large enough effect; inconclusive = small, poorly fitted or top-dose-only effect, or another doubt; inactive = no such curve, though single readings can be large; an effect the other way counts as inactive or inconclusive.

Assay: MultiTox-Fluor Cytotoxicity Assay - LYMP1-002 - Live Cells (AID 955);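 also: cells exposed to compound for 16 hours; % is scaled to controls: 0 for no effect and ±100 for the full control effect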
Settings: LYMP1-002 lymphoblastoid live-cell protease fluorescence viability; series mostly up to 46.1 µM; viability change, negative = cytotoxic: at the top concentration
How it was run: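 LYMP1-002 lymphoblastoid cells; 2500 cells/well; 16 hr compound exposure, 37 C; MultiTox-Fluor reagent 60 min RT; live-cell fluorescence Ex/Em=405/510; qHTS concentration-response, Hill-equation AC50; tetraoctylammonium bromide positive control.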

Row | Compound | viability change, negative = cytotoxic
1 | NC(=Nc1ccccc1)Nc1ccccc1 | -2.62% (inactive)
2 | CN=C(NC#N)NCCSCc1nc[nH]c1C | -1.25% (inactive)
3 | NC(=O)N1c2ccccc2C=Cc2ccccc21 | -3.13% (inactive)
4 | COc1cc(Cc2cnc(N)nc2N)cc(OC)c1OC | 5.71% (inactive)
5 | O=c1[nH]c(=O)n([C@H]2C[C@H](O)[C@@H](CO)O2)cc1Br | 2.06% (inactive)
6 | CCCCNC(=O)NS(=O)(=O)c1ccc(C)cc1 | 1.43% (inactive)
7 | CCCCOCCOCCOCc1cc2c(cc1CCC)OCO2 | 2.65% (inactive)
8 | Nc1nc(N)c2nc(-c3ccccc3)c(N)nc2n1 | 6.59% (inactive)
9 | COc1ccc(CN(CCN(C)C)c2ccccn2)cc1 | 2.76% (inactive)

Assay: MultiTox-Fluor Cytotoxicity Assay - LYMP1-002 - Dead Cells (AID 960); also: nearly all actives have a fitted effect of over 60% in size; also: potency is read from the fitted curve at half-maximal effect;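 as to cytotoxicity (dead cells): cells exposed to compound for 16 h at 37 °C; 0% = DMSO and 100% = tetraoctylammonium bromide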
Settings: LYMP1-002 lymphoblastoid cells, dead-cell protease fluorescence; series mostly up to 46.1 µM; cytotoxicity (dead cells): at the top concentration
How it was run: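 Readout: fluorescence at 485/520 from cell-impermeant bis-AAF-R110 cleaved by proteases leaking from damaged cells. LYMP1-002 lymphoblastoid line, 16 hr compound treatment at 37 C, concentration-response in qHTS format; Hill-equation AC50 values.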

Row | Compound | cytotoxicity (dead cells) | Potency
10 | NC(=Nc1ccccc1)Nc1ccccc1 | 14.6% (inactive) | 
11 | COC(=O)[C@H]1[C@H]2C[C@@H]3c4[nH]c5cc(OC)ccc5c4CCN3C[C@H]2C[C@@H](OC(=O)c2cc(OC)c(OC)c(OC)c2)[C@@H]1OC |  | 31.6 µM (active)
12 | CN=C(NC#N)NCCSCc1nc[nH]c1C | -29.6% (inactive) | 
13 | NC(=O)N1c2ccccc2C=Cc2ccccc21 | 20.9% (inactive) | 
14 | COc1cc(Cc2cnc(N)nc2N)cc(OC)c1OC | 3.69% (inactive) | 
15 | O=c1[nH]c(=O)n([C@H]2C[C@H](O)[C@@H](CO)O2)cc1Br | 1.11% (inactive) | 
16 | CCCCNC(=O)NS(=O)(=O)c1ccc(C)cc1 | 18% (inactive) | 
17 | CCCCOCCOCCOCc1cc2c(cc1CCC)OCO2 | 29.4% (inactive) | 
18 | COc1ccc(CN(CCN(C)C)c2ccccn2)cc1 | 0.608% (inactive) | 
